Screening results as filed in PubChem.
This is a sample that favours compounds with a hit; in the whole collection about 1.2% have one here.
RGS8-Gao reg: modulates binding of RGS8 to human Galphao | AID 1423 | P09471 | 0.34% of 220,000 active | multiplexed bead flow cytometry; actives lie on both sides | response (percent of control binding), % at 10 µM; in the data active = response below about 60% or above about 140%; inactive = in between;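 also: Galphao activated as the GDP aluminium fluoride complex binding bead-coupled RGS8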
Target sequence (P09471 whole entry, looked up): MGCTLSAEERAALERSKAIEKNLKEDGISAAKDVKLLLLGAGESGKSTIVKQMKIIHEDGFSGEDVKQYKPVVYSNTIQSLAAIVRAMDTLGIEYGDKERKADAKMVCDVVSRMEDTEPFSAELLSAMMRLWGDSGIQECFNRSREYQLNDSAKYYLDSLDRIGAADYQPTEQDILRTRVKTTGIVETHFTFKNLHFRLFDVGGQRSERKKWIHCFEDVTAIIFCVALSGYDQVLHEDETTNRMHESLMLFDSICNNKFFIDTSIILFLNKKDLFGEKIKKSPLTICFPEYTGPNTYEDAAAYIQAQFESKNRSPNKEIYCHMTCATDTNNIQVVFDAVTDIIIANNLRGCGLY
RGS16-Gao: regulators of human RGS16-Galphao interaction; bead-based flow cytometry RGS16-Galphao binding, fluorescence; actives lie on both sides; binding response (% of control), % at 10 µM; 0.38% of 220,000 active; AID 1441;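 also: Galphao activated by GDP with aluminum fluoride before binding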
Target sequence (O15492 whole entry, looked up): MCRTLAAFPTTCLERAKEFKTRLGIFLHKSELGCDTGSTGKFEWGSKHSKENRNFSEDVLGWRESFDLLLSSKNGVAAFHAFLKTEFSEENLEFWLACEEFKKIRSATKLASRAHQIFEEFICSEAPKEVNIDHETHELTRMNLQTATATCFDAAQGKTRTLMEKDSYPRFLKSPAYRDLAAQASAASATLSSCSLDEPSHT
Target sequence (P09471 whole entry, looked up): as the sequence (P09471 whole entry, looked up) above
RGS7-Gao: regulators of human RGS7-Galphao interaction; Multiplexed bead flow cytometry, RGS7-Galphao binding; actives lie on both sides; binding response (% of control), % at 10 µM; 0.35% of 220,000 active; AID 1439; in the data active = binding response below about 49% or above about 150%; inconclusive = no clear call, values can overlap the other calls; inactive = in between;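 also: fluorescent Galphao held in activated GDP-AlF4 state binding bead-coupled RGS7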
GSH bead fluor: compound fluoresces at 488/530 nm on GSH beads; AID 1776; fluorescence (KMESF) at 10 µM; GSH beads flow cytometry, compound fluorescence 488/530 nm; active compounds read high; 0.25% of 190,000 active; in the data active = fluorescence above about 89;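 also: glutathione beads carrying GST-tagged Bcl family fusion proteins plus one bare bead set; values are compound well signal with DMSO vehicle wells as background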
Avidin fluor: avidin bead compound fluorescence profile; Avidin beads, compound fluorescence 488/530 nm, flow cytometry; active compounds read high; fluorescence (KMESF) at 10 µM; 0.38% of 220,000 active; in the data active = fluorescence above about 47
RGS4-Gao reg: human RGS4-Galphao interaction regulation; P09471; Multiplexed bead flow cytometry, RGS4-Galphao binding; actives lie on both sides; binding response (% of control), % at 10 µM; 0.33% of 220,000 active; AID 1415; in the data active = binding response below about 49% or above about 150%; inactive = in between;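 also: fluorescent Galphao activated with aluminum fluoride binding bead-coupled RGS4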
RGS-Gao: regulators of human RGS4-Galphao interaction; shares compounds with RGS16-Gao; multiplexed bead flow cytometry, RGS–Galpha-o binding; RGS4–Galpha-o binding response, % at 10 µM; 99% of 1,600 active; AID 1504;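 also: fluorescently labeled Galpha-o bound to GDP with aluminium fluoride binding biotinylated RGS beads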
Biotin-avidin: interferes with biotinylated probe binding to avidin beads; inhibition, % at 10 µM; streptavidin beads, fluorescein-biotin binding, flow cytometry; shares compounds with RGS16-Gao; 1,700 tested, under 10 active;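 active = inhibition above 50%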;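 also: median green fluorescence of gated singlet beads compared with DMSO control wells; 0% = DMSO wells and 100% = complete loss of bead fluorescence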
RGS8-Gao single: confirmation of regulators of human RGS8-Galphao interaction; shares compounds with RGS16-Gao; bead-based flow cytometry RGS8-Galphao binding, fluorescence; actives lie on both sides; binding response (% of control), % at 10 µM; 3% of 1,700 active; in the data active = binding response below about 72% or above about 130%; inactive = in between;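 also: Galphao activated as GDP AlF4 complex before binding bead RGS8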
RGS7-Gao single: confirmation of regulators of human RGS7-Galphao interaction. shares compounds with RGS16-Gao. bead-based flow cytometry RGS7-Galphao binding; actives lie on both sides. response (percent of control binding), % at 10 µM. 7.8% of 1,700 active. AID 1837; in the data active = response below about 75% or above about 130%; inactive = in between;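 also: fluorescent Galphao activated with GDP and aluminum fluoride binding bead-coupled RGS7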
RGS16-Gao single: RGS16-Galphao interaction regulation, single point confirmation | bead-based flow cytometry, RGS16-Galphao binding; actives lie on both sides | 4% of 1,700 active | response (% of control binding), % at 10 µM | AID 1838 | shares compounds with RGS16-Gao; in the data active = response below about 74% or above about 130%; inactive = in between;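 also: Galphao activated as the GDP aluminium fluoride complex binding bead-coupled RGS16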
RGS4-Gao single: confirmation of regulators of human RGS4-Galphao interaction; shares compounds with RGS16-Gao; RGS4-Galphao binding, multiplexed bead flow cytometry; actives lie on both sides; binding response (% of control), % at 10 µM; 4% of 1,700 active; in the data active = binding response below about 74% or above about 130%; inactive = in between
RGS19-Gao single: RGS19-Galphao interaction regulation, single point confirmation; shares compounds with RGS16-Gao; bead-based flow cytometry RGS19-Galphao binding; actives lie on both sides; response (percent of control binding), % at 10 µM; 5% of 1,700 active; AID 1841; in the data active = response below about 50% or above about 160%; inactive = in between;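 also: 100% = no compound control and 0% = blank background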
Starred values were filed as active, the others as inactive; ? = inconclusive; nt = no result given; + = active, no number; [ ] = remark or other dose. Unless noted, no rule for the calls is given here.

SMILES	RGS8-Gao reg	RGS16-Gao	RGS7-Gao	GSH bead fluor	Avidin fluor	RGS4-Gao reg	Biotin-avidin	RGS8-Gao single	RGS7-Gao single	RGS16-Gao single	RGS4-Gao single	RGS19-Gao single	others
COc1ccc(C2Oc3ccccc3N2C(C)=O)cc1 (centres undefined)	102	100	101	15	16	102	nt	nt	nt	nt	nt	nt
CCOc1c(O)ccc(C2NC(=O)N(C)C(C)=C2C(=O)OC)c1[N+](=O)[O-] (centres undefined)	80	89	436*[activator]	20	168*	130	0	98	98	97	97	100	RGS-Gao=130*
S=C(c1ccc(N2CCCC2)c(Br)c1)N1CCCCC1	99	103	?	15	11	100	nt	nt	nt	nt	nt	nt
Cc1nc2c3ccccc3nc(NNC(=O)CCC(=O)NC(C)C)n2n1	71	4.1*	83	13	5	89	1	101	97	99	98	97	RGS-Gao=89*
Cc1ccc2nc(N(CCCN(C)C)C(=O)c3ccco3)sc2c1	237*[activator]	+[activator]	+[activator]	232*	252*	+[activator]	0	101	93	100	98	101
CCOC(=O)c1sc(-c2ccc(C(F)(F)F)cc2)nc1O	100	95	?	nt	6	96	nt	nt	nt	nt	nt	nt
CC(c1ccccc1)N1C(=O)/C(=C/c2ccncc2)SC1=S (centres undefined)	96	94	?	nt	7	93	nt	nt	nt	nt	nt	nt
CCCCN(CCCC)c1cn[nH]c(=O)c1Cl	13*	9.8*	16*	12	1	22*	0	104	109	109	103	107
COC(=O)c1cc(C)sc1NC(=O)c1cccnc1	nt	nt	nt	46	nt	nt	2	100	101	99	100	99
N#Cc1cnc(NOCc2ccc(Cl)cc2)nc1	98	103	101	10	21	95	nt	nt	nt	nt	nt	nt
C=CCN(CC(=O)NCc1ccccc1)C(=O)c1csnn1	nt	nt	nt	49	nt	nt	1	100	100	99	100	91
O=C(/C=C/c1ccc2c(c1)OCO2)Nc1nc2ccc(F)cc2s1	100	99	?	nt	10	99	nt	nt	nt	nt	nt	nt
OCc1nc2ccccc2n1CCCOc1ccc(Br)cc1	7.0*	-3.6*	1.2*	40	-4	-3.9*	2	101	104	102	104	105
CCOC(=O)C1CCCN(c2c(N3CCN(C)CC3)c(=O)c2=O)C1 (centres undefined)	110	110	115	26	17	103	nt	nt	nt	nt	nt	nt
CCCC(C(=O)c1ccccc1)n1cncn1 (centres undefined)	81	-9.0*	78	4	2	70	-1	101	101	102	102	101	RGS-Gao=70*
CCOC(=O)CNC(=S)n1ncnc1N	95	91	86	20	9	93	nt	nt	nt	nt	nt	nt
NC(=O)c1ccc(NC(=O)c2ccc(CN3CCOCC3)cc2)cc1	nt	nt	nt	34	nt	nt	-2	101	102	101	101	99
Cc1cc(NC(=O)c2ccccc2)nc(C)n1	150*[activator]	174	?	nt	4	174*[activator]	0	104	105	105	104	100
COc1cc(C(C)=O)ccc1COc1ccc(C(=O)O)cc1OC	102	105	?	nt	4	99	nt	nt	nt	nt	nt	nt
O=C(C1CCN(S(=O)(=O)c2cccc3cccnc23)CC1)N1CCN(c2ccccc2)CC1	122	189	100	12	3	105	nt	nt	nt	nt	nt	nt
Cc1sc(N)c(C(=O)c2ccccc2)c1C	87	113	253*[activator]	10	248*	126	1	90	97	88	94	77	RGS-Gao=126*
O=C(Nc1ccc(F)cc1)NC1(C(=O)NCc2cccs2)CCCCC1	105	126	104	24	10	109	nt	nt	nt	nt	nt	nt
CC(=O)c1sc(-c2ccc(F)cc2)cc1NS(=O)(=O)c1ccccc1	1.8*	-20*	?	nt	-3	-36*	-1	101	98	101	101	102
N#C/C(=C\c1c(Cl)cccc1Cl)c1nc2ccccc2[nH]1	102	105	?	nt	9	101	nt	nt	nt	nt	nt	nt
COc1ccc(OC)c(/C(O)=C/C(=O)C(=O)Nc2cc(C)cc(C)c2)c1	100	101	97	35	15	97	nt	nt	nt	nt	nt	nt
COc1ccc(C(=O)/C=C/c2ccc(OC(=O)c3cc(OC)c(OC)c(OC)c3)cc2)cc1	159*[activator]	697	129	10	18	120	0	103	101	102	100	92	RGS-Gao=120*
Cc1ccc(-n2nc3c(SCCN4CCOCC4)nnc(C)c3c2C)cc1	99	100	100	17	18	97	nt	nt	nt	nt	nt	nt
Cc1cc(C)c(NC(=O)c2cnn(C)c2)c(C)c1	4.6*	-386	2.0*	10	-3	-6.8*	0	111	118	112	114	101
COC(=O)CC(NC(=O)Nc1ccc(C)cc1)c1cccc([N+](=O)[O-])c1 (centres undefined)	26*	20*	4.0*	11	1	28*	0	104	101	104	100	116
O=C(NC(=S)Nc1ccc(N2CCOCC2)cc1)c1ccc2c(c1)OCCO2	99	98	98	7	2	97	nt	nt	nt	nt	nt	nt
